Source: PubChem BioAssay
Records with an inconclusive call do not appear. Active and inactive are the calls of the source. Unless noted, the rule behind the calls is not given here.

How the values were obtained:
[1] = yeast TOR pathway RPL19A-GFP modulators, primary screen, cell-based, S. cerevisiae, multiplex flow cytometry (AID 1862; in the data active = percent of DMSO control GFP below about 86%;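 note: lower values mimic rapamycin by blocking the RPL19A rise seen in DMSO cells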); details: S. cerevisiae RPL19A-GFP strain, flow cytometry fluorescence, 3 h; at 10 µM; stronger effect = lower value
[2] = modulators of MEP2-GFP levels in yeast, primary screen, S. cerevisiae, multiplex flow cytometry (AID 1867;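 active = GFP response, as percent of the DMSO control, above the screen-wide mean plus 3 SD, about 139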;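 note: median GFP channel fluorescence of barcode-gated MEP2-GFP cells measured by flow cytometry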); details: S. cerevisiae MEP2-GFP strain, 3 h, at 10 µM, stronger effect = higher value
[3] = modulators of CIT2-GFP expression in yeast, primary screen, S. cerevisiae, GFP fusion, multiplex flow cytometry (AID 1870;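 active = percent response above a set limit, the screen-wide mean plus 3 SD, cut at about 130% in these data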;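 note: barcoded CIT2-GFP strain pooled with four other GFP strains with rapamycin as positive control; median GFP fluorescence per well over plate mean of DMSO wells so 100% = DMSO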); details: 3 h, at 10 µM, stronger effect = higher value
[4] = modulators of LAP4-GFP expression in yeast, primary screen, S. cerevisiae, multiplex flow cytometry (AID 1873;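 active = GFP signal, as percent of the solvent control, above the screen mean plus 3 SD, about 149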); details: 3 h, at 10 µM, stronger effect = higher value
[5] = inhibitors of CD8+ T cell-vesicle binding, pilot screen, LFA-1/ICAM-1 modulator project, MLPCN validation set, flow cytometry (AID 2523;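 active = response below a set limit, under 55% cells CD8-positive and vesicle-bound, and CD8 cells' 90th-percentile brightness under 279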;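 for vesicle binding response: mean PE anti-B7-1 fluorescence of CD8+ cells relative to row control; 100% = QL9-loaded vesicles with DMSO vehicle in the same plate row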); details: 2C mouse CD8+ T cells, at 7 µM, stronger effect = lower value; double positive events: measured here: CD8+/vesicle+ event percentage
[6] = target: Integrin beta-1 (Homo sapiens) + Integrin alpha-4 (Homo sapiens) (UniProt P13612+P05556); assay: inhibition of HUTS-21 binding to VLA-4, pilot screen, VLA-4 allosteric modulator project, U937 cells, HUTS-21 mAb, flow cytometry, validation set (AID 2674;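 active = inhibition above 50%, about 3 SD of the validation set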;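 note: antibody binding induced by the VLA-4 ligand LDV present at three times its Kd; 0% = LDV ligand with antibody and no compound and 100% = antibody without LDV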); details: HUTS-21 LIBS mAb binding, at 6.7 µM, stronger effect = higher value
[7] = superoxide lowering in aged yeast cells, pilot screen, validation compound set (AID 2706;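 active = superoxide response below 65% of plate, a cut near 3 SD across the whole screen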;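 note: yeast exposed to compound for one week at 30 degrees C before staining; 100% = mean of all compound wells on the same plate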); details: S. cerevisiae aging, superoxide DHE fluorescence; at 10 µM; stronger effect = lower value
[8] = target: Beta-adrenergic receptor kinase 1 (Homo sapiens) (UniProt P25098); assay: GRK2 binders displacing RNA aptamer, biochemical, validation, human GRK2, bead flow cytometry (AID 488806;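 active = aptamer binding inhibition above 30%, about 3 SD of noise from non-fluorescent compounds; inactive = inhibition at or below 30%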); details: bead-bound GRK2, FAM-aptamer displacement, at 10 µM, stronger effect = higher value
[9] = target: AP-2 complex subunit beta (Homo sapiens) (UniProt P63010); assay: inhibitors of arrestin peptide binding to AP2, pilot screen, biochemical, validation set, GST-AP2 beads, flow cytometry (AID 504541;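 active = inhibition above 54%, about 3 SD of non-fluorescent compounds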;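 note: AP2 carries R879A mutation and is captured from E. coli lysate; bead-bound FITC arrestin peptide fluorescence measuring arrestin peptide binding to AP2; 0% = DMSO wells and 100% = excess unlabeled arrestin peptide control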); details: FITC arrestin peptide, at 10 µM, stronger effect = higher value
[10] = yeast V-ATPase proton transport modulators, S. cerevisiae, pHLuorin, HTS validation (AID 504600; in the data active = response above about 15%;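 note: plate controls were DMSO for no effect and reference compound for full effect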); details: S. cerevisiae pHLuorin cytosolic pH, at 10 µM, stronger effect = higher value
[11] = tested on: anti-desmoglein-3 scFv antibody binding to human DSG3; assay: inhibitors of anti-DSG3 scFv binding to DSG3, pilot screen, biochemical, validation compound set, bead-based, flow cytometry (AID 588368;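 active = binding below the plate cutoff, the plate median minus 3 SD, with a reading above zero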;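 note: signal is the median channel fluorescence of bead-bound GFP antibody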); details: Protein G beads, DSG3-Fc, scFv-GFP binding, at 10 µM, stronger effect = lower value
[12] = tested on: Botulinum neurotoxin type F light chain protease (Clostridium botulinum); assay: Botulinum neurotoxin type F light chain protease inhibition, multiplex microsphere flow cytometry, validation set (AID 588459); details: multiplex microsphere protease substrate cleavage assay, at 10 µM, stronger effect = higher value
[13] = target: Botulinum neurotoxin type A (Clostridium botulinum) (UniProt P0DPI0); assay: BoNT/A light chain protease inhibitors, biochemical, multiplex microsphere flow cytometry, validation set (AID 588460); details: at 10 µM, stronger effect = higher value
[14] = target: Lethal factor (Bacillus anthracis) (UniProt P15917); assay: Lethal factor protease inhibitors, Bacillus anthracis, multiplex microsphere cleavage assay, validation set (AID 588461); details: flow cytometry, at 10 µM, stronger effect = higher value
[15] = inhibitors of fungal efflux pumps CDR1, CDR2, MDR1, pilot screen, validation compound set, multiplex, phenotypic (AID 588506;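 active = efflux inhibition above 0.42, the validation set average plus 4 SD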;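 note: Nile Red retained in cells so higher fluorescence means more efflux inhibition; 0 = negative control wells and 1 = enniatin B 25 µM full block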); details: S. cerevisiae pump-expressing triplex, Nile Red efflux flow cytometry; at 10 µM; stronger effect = higher value
[16] = target: ATP-binding cassette sub-family B member 6 (Homo sapiens) (UniProt Q9NP58); assay: ABCB6 transporter inhibitors, pilot screen, K562-ABCB6 cells, flow cytometry, validation set (AID 588550;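 active = inhibition above the screen-wide mean plus 3 SD, about 51%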;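 note: 0% = DMSO wells and 100% = benzethonium chloride 70 µM positive control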); details: K562-ABCB6 porphyrin accumulation, 1 h, at 10 µM, stronger effect = higher value
[17] = promoters of myeloid differentiation in arrested cells, primary screen, cell-based, GFP/MAC1 double positive, flow cytometry, validation set (AID 588685;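 active = differentiation response of at least 50%, scaled between solvent and reference control, from cells with both markers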;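 note: compound exposure lasts four days before antibody staining and flow analysis; 0% = DMSO wells and 100% = 5 µM fulvestrant positive control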); details: ER-HoxA9 marrow cells, stronger effect = higher value

Chain of ATP-binding cassette sub-family B member 6 (Homo sapiens) (Q9NP58 whole entry, looked up): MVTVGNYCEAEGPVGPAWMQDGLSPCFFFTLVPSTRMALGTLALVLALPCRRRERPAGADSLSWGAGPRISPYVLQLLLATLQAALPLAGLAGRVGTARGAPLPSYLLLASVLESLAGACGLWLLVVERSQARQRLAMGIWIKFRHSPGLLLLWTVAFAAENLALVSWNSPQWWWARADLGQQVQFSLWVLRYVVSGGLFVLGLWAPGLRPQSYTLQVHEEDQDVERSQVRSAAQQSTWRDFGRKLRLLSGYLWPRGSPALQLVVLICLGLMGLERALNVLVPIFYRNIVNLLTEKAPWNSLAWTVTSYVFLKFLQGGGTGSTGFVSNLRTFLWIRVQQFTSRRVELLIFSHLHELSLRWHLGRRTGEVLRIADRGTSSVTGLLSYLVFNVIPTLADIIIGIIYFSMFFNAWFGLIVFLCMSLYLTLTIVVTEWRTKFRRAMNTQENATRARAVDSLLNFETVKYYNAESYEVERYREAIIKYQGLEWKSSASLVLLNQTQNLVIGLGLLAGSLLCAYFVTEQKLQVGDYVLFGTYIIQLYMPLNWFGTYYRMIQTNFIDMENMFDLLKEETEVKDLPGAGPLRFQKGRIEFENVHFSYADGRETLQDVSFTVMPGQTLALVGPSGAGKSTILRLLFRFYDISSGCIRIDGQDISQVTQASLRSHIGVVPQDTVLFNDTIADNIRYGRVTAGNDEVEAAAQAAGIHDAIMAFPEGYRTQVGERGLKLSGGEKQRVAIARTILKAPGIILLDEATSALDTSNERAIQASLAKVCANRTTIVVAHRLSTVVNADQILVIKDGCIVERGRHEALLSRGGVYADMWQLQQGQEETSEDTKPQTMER
Chain of Beta-adrenergic receptor kinase 1 (Homo sapiens) (P25098 whole entry, looked up): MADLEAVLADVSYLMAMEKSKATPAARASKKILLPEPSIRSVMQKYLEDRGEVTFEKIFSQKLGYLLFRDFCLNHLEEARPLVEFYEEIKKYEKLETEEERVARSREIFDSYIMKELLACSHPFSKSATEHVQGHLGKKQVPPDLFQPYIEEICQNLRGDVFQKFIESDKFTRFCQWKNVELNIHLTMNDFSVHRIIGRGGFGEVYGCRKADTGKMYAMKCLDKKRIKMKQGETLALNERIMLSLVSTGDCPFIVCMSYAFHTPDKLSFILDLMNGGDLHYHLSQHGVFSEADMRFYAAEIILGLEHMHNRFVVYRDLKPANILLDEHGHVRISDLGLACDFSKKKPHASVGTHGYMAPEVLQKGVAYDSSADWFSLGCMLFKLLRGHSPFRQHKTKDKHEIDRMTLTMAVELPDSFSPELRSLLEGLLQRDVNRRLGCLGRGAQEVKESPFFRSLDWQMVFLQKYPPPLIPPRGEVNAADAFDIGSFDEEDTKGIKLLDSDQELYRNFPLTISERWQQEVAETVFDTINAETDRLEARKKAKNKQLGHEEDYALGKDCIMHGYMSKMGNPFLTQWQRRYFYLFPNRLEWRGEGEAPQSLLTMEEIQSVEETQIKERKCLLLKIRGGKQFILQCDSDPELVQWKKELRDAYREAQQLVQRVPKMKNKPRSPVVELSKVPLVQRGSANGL
Chain of AP-2 complex subunit beta (Homo sapiens) (P63010 whole entry, looked up, one chain of several): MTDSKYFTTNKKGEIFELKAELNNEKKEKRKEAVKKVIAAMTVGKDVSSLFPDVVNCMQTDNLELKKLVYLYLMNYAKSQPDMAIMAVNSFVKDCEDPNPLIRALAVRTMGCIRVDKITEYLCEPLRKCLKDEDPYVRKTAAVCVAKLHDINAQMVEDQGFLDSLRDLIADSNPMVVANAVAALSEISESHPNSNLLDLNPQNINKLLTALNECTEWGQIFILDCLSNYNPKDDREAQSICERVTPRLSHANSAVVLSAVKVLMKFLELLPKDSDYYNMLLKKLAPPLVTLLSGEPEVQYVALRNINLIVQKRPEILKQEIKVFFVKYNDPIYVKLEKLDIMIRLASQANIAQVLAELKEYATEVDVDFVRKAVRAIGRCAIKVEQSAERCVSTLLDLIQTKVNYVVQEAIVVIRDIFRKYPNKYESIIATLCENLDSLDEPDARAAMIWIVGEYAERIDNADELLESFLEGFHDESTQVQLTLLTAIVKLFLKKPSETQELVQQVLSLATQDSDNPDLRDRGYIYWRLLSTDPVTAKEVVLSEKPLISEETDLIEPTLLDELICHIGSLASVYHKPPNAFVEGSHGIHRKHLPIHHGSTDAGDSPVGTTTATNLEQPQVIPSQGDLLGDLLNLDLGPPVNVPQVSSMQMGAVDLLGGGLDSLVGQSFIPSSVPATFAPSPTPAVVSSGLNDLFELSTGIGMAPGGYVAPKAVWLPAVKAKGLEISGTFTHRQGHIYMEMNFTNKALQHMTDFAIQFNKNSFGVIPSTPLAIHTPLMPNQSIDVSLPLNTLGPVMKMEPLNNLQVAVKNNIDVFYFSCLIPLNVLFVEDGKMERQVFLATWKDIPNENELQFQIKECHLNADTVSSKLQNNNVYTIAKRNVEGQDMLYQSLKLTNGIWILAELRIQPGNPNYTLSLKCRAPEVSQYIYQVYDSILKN
Chain of Botulinum neurotoxin type A (Clostridium botulinum) (P0DPI0 whole entry, looked up): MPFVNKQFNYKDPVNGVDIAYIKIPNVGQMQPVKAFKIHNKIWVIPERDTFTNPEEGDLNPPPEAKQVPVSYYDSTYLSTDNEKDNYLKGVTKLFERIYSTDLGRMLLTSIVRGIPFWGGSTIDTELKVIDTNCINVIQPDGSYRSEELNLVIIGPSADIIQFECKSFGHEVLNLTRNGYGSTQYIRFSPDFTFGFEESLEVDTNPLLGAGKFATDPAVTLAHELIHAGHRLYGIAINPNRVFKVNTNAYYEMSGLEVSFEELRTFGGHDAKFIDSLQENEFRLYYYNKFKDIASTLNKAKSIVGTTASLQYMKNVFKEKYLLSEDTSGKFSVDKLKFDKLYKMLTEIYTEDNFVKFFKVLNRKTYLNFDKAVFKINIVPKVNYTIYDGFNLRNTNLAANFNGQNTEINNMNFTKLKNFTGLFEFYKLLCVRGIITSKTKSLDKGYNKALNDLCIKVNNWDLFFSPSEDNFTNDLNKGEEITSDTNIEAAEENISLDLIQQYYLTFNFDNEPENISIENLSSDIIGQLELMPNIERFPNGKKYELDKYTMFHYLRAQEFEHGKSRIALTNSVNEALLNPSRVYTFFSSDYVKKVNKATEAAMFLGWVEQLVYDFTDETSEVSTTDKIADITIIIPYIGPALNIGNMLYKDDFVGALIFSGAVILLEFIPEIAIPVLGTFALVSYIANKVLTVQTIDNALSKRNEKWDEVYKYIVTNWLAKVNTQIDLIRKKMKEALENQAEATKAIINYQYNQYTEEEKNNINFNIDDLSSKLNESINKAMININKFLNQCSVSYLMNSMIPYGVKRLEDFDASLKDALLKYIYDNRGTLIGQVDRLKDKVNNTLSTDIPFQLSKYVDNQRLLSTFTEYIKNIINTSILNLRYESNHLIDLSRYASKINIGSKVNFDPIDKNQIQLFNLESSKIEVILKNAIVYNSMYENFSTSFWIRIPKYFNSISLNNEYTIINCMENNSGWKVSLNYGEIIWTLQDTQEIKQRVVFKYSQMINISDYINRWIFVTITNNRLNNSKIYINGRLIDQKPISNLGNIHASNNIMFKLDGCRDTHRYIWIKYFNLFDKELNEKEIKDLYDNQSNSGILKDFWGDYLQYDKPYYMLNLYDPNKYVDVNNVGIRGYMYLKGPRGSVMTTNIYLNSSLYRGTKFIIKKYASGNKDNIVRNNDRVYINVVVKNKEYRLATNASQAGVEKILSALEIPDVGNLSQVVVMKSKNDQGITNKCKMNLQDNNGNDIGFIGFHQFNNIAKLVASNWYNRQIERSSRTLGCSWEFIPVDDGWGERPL
Chain of Lethal factor (Bacillus anthracis) (P15917 whole entry, looked up): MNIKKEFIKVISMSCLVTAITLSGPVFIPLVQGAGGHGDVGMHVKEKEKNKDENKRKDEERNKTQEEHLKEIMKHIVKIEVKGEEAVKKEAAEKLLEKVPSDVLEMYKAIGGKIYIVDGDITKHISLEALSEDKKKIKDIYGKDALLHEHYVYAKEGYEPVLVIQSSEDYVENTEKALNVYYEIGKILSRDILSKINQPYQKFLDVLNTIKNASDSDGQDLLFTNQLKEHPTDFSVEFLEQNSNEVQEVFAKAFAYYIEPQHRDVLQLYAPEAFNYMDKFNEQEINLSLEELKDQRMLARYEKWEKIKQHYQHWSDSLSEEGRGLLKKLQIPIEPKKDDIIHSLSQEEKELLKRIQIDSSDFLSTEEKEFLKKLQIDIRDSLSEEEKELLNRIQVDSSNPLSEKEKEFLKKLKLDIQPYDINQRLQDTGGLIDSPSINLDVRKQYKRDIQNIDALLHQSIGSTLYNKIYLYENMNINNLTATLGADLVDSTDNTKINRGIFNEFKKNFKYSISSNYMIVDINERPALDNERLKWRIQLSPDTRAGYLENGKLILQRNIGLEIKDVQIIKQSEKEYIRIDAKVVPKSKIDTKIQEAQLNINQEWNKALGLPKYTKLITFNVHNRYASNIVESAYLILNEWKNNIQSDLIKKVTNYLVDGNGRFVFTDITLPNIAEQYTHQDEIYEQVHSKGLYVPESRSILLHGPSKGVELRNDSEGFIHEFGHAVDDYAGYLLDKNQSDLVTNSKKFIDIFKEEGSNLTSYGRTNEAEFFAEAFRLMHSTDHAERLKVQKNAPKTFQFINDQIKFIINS

Structure (SMILES) | percent of DMSO control GFP [1] | GFP response vs DMSO [2] | percent response of DMSO control [3] | GFP response vs DMSO [4] | double positive events [5] [%] | vesicle binding response [5] | inhibition [6] | superoxide response (% of plate) [7] | aptamer binding inhibition [8] | inhibition [9] | response [10] | binding (% of control) [11] | inhibition [12] | inhibition [13] | inhibition [14] | efflux inhibition (fraction of control) [15] | inhibition [16] | differentiation response [17]
Cc1cccc(C)c1NC1=NCCCS1 | 94.7% (inactive) | 104% (inactive) | 94.9% (inactive) | 91.3% (inactive) | 62.8 | 180% (inactive) | 13.8% (inactive) | 97.2% (inactive) | 2% (inactive) | 15.3% (inactive) | 1.52% (inactive) | 102% (inactive) | -2.3% (inactive) | -0.6% (inactive) | 1.9% (inactive) | 0.18 (inactive) | 5% (inactive) | -9.89% (inactive)
CN[C@H](C)[C@H](O)c1ccccc1 | 90.2% (inactive) | 131% (inactive) | 102% (inactive) | 87.5% (inactive) | 53.3 | 176% (inactive) | 8.4% (inactive) | 97.6% (inactive) | 4% (inactive) | 39.6% (inactive) | -4.76% (inactive) | 102% (inactive) | – | – | – | 0.27 (inactive) | 5% (inactive) | -0.82% (inactive)
O=C(CCCN1CCC2(CC1)C(=O)NCN2c1ccccc1)c1ccc(F)cc1 | 98.9% (inactive) | 95.7% (inactive) | 102% (inactive) | 110% (inactive) | 62.6 | 187% (inactive) | 8.25% (inactive) | 85.3% (inactive) | -1% (inactive) | -9.7% (inactive) | 1.45% (inactive) | 103% (inactive) | – | – | 0.5% (inactive) | 0.12 (inactive) | -1% (inactive) | 3.88% (inactive)
CC[C@@H](CO)NC(=O)[C@@H]1C=C2c3cccc4c3c(cn4C)C[C@H]2N(C)C1 | 103% (inactive) | 103% (inactive) | 99.8% (inactive) | 90.3% (inactive) | 59.1 | 158% (inactive) | 8.15% (inactive) | 108% (inactive) | 2% (inactive) | 0.36% (inactive) | -0.46% (inactive) | 104% (inactive) | – | – | -6.6% (inactive) | 0.56 (active) | 7% (inactive) | 1.41% (inactive)
CC(=O)C1=C(C)OC(N)=C(C(=O)OC(C)C)C12C(=O)Nc1ccccc12 (stereo not given) | 102% (inactive) | 105% (inactive) | 103% (inactive) | 99.4% (inactive) | 56.3 | 194% (inactive) | 0.69% (inactive) | 103% (inactive) | 0% (inactive) | 0.23% (inactive) | -0.91% (inactive) | 93.8% (inactive) | -2.3% (inactive) | -0.1% (inactive) | -1.4% (inactive) | 0.1 (inactive) | 8% (inactive) | -18% (inactive)
CC(Cc1ccccc1)NCC(=O)Nc1cc(N(C)C)nc2ccccc12 (stereo not given) | 101% (inactive) | 107% (inactive) | 93.9% (inactive) | 105% (inactive) | 52.9 | 191% (inactive) | -40.4% (inactive) | 93.7% (inactive) | 5% (inactive) | -8.4% (inactive) | -1.24% (inactive) | 99.3% (inactive) | 11.6% (inactive) | 6.4% (inactive) | 0.6% (inactive) | -0.31 (inactive) | 8% (inactive) | -18% (inactive)
O=C(O)CCCc1ccc(N(CCCl)CCCl)cc1 | 101% (inactive) | 103% (inactive) | 98.8% (inactive) | 97.4% (inactive) | 63.4 | 148% (inactive) | 23.1% (inactive) | 93.9% (inactive) | 4% (inactive) | 1.29% (inactive) | -5.67% (inactive) | 105% (inactive) | -4% (inactive) | -2.1% (inactive) | -3.4% (inactive) | 0.48 (active) | 8% (inactive) | 17.6% (inactive)
Cc1ccc(/C=C2/C(=O)NC(=O)N(C)C2=O)cc1 | 97.4% (inactive) | 96.9% (inactive) | 95.9% (inactive) | 97.4% (inactive) | 53.7 | 135% (inactive) | 20.3% (inactive) | 101% (inactive) | 5% (inactive) | -0.14% (inactive) | -4.11% (inactive) | 97.8% (inactive) | 0.6% (inactive) | 1.8% (inactive) | 6.7% (inactive) | 0.22 (inactive) | 6% (inactive) | -0.2% (inactive)
CC(=O)[C@H]1CC[C@H]2[C@@H]3CC[C@H]4C[C@H](O)CC[C@]4(C)[C@H]3C(=O)C[C@]12C | 100% (inactive) | 97.9% (inactive) | 92% (inactive) | 106% (inactive) | 60.9 | 146% (inactive) | 6.29% (inactive) | 110% (inactive) | 3% (inactive) | 42.5% (inactive) | -11.1% (inactive) | 99.5% (inactive) | 0.8% (inactive) | 2.5% (inactive) | -1.9% (inactive) | 0.14 (inactive) | 5% (inactive) | 46.6% (inactive)
